Assay results taken from PubChem BioAssay (NCI).
About 83,000 compounds went through this panel and 20% of them were active in at least one assay; those are over-represented in the sample as a whole.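 Results are percent growth after 48 hours of single-concentration exposure. 100 means growth as in untreated cells, lower positive values show inhibition; negative values down to -100 show cell death.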 A number with no mark means an inactive call. The source made the active and inactive calls. Rule for the calls: active = growth percent below 10; inactive = the rest.

Assays:
Test in all cases: NCI-60 one-dose screen, 48 h (100 = growth as untreated, 0 = no growth, -100 = all killed)
NCI-H226 lung = conditions: 10 µM
NCI-H322M lung = conditions: 10 µM
HOP-62 NSCLC = conditions: 10 µM
NCI-H522 lung = conditions: 10 µM
COLO 205 colon = conditions: 10 µM
DU-145 prostate = conditions: 10 µM
SF-268 CNS = conditions: 10 µM
SF-295 CNS = conditions: 10 µM
SF-539 CNS = conditions: 10 µM
M14 melanoma = conditions: 10 µM
HCT-15 colon = conditions: 10 µM
SNB-75 CNS = conditions: 10 µM
SNB-19 CNS = conditions: 10 µM
U251 CNS = conditions: 10 µM
PC-3 prostate = conditions: 10 µM
SK-MEL-5 melanoma = conditions: 10 µM
UACC-62 melanoma = conditions: 10 µM
SK-MEL-28 melanoma = conditions: 10 µM
SK-MEL-2 melanoma = conditions: 10 µM
HL-60(TB) leukemia = conditions: 10 µM unless noted

Structure (SMILES)	growth (NCI-H226 lung)	growth (NCI-H322M lung)	growth (HOP-62 NSCLC)	growth (NCI-H522 lung)	growth (COLO 205 colon)	growth (DU-145 prostate)	growth (SF-268 CNS)	growth (SF-295 CNS)	growth (SF-539 CNS)	growth (M14 melanoma)	growth (HCT-15 colon)	growth (SNB-75 CNS)	growth (SNB-19 CNS)	growth (U251 CNS)	growth (PC-3 prostate)	growth (SK-MEL-5 melanoma)	growth (UACC-62 melanoma)	growth (SK-MEL-28 melanoma)	growth (SK-MEL-2 melanoma)	growth (HL-60(TB) leukemia)
COc1cc(OC)c(S(=O)(=O)N(CCCl)CCCl)cc1C(=O)/C=C/c1cc(OC)c(OC)c(OC)c1	7.87% (active)	12.9%	-5.79% (active)	-69.1% (active)	-89.8% (active)	-30.3% (active)	2.74% (active)	0.899% (active)	-74.1% (active)	-59.4% (active)	-25.1% (active)	-78.2% (active)	-38.6% (active)	-79.6% (active)	10.3%	-71.3% (active)	-33.9% (active)	-68.5% (active)	-94.5% (active)	-25.8% (active)
CC12OOC(C)(OO1)C2CCC(=O)OCCNc1ccnc2cc(Cl)ccc12 (centres undefined)	98%	96.6%	96.8%	-79.2% (active)	-54.4% (active)	-53.9% (active)	97%	83%	35.6%	14.6%	-73.2% (active)	90.5%	97.6%	105%	53.6%	36.5%	88.1%	93%	107%	-40.3% (active)
COc1cc2cc(C(=O)N3C[C@@H](CCl)c4c3cc(OC(=O)N3CCN(C(=O)CCC(=O)N5CCN(C)CC5)[C@@H]5CSSC[C@@H]53)c3ccccc43)[nH]c2c(OC)c1OC	-11.6% (active)	-7.14% (active)	-55.3% (active)	-82.7% (active)	-65.6% (active)	-4.3% (active)	-28.4% (active)	-88.5% (active)	-91.8% (active)	-81.7% (active)	-87.4% (active)	-90.1% (active)	-50.2% (active)	-71.2% (active)	-10.5% (active)	-100% (active)	-64% (active)	-94.4% (active)	-83.3% (active)	-37.6% (active)
COC(=O)CCn1c(-c2ccc(-n3cc(-c4ccc(O[C@H]5O[C@@H]6OC7(C)CC[C@H]8[C@H](C)CC[C@@H]([C@H]5C)[C@@]68OO7)cc4)nn3)cc2)nc2ccccc21	32.8%	46.7%	32%	-22.8% (active)	-26.6% (active)	34%	31.8%	21.1%	20.9%	25.4%	10.4%	48.5%	24.5%	32.5%	25.7%	1.38% (active)	10.8%	28.6%	-6.2% (active)	-3.65% (active)
COC(=O)C[C@](O)(CCC(C)C)C(=O)O[C@@H]1C(OC)=C[C@]23CCCN2CCc2cc4c(cc2[C@H]13)OCO4	-55.1% (active)	-25.1% (active)	-50.4% (active)	-80.7% (active)	-84.7% (active)	-26.7% (active)	-21.3% (active)	-35.5% (active)	-77.1% (active)	-89% (active)	-32.9% (active)	-32.9% (active)	-16.9% (active)	-27.3% (active)	-19% (active)	-95.4% (active)	-92.5% (active)	-68.8% (active)	-85.9% (active)	-31% (active)
CCC[Se]C(=O)c1ccc(C(=O)[Se]CCC)s1	-50.9% (active)	-33.4% (active)	-77.7% (active)	17.9%	-85.7% (active)	9.92% (active)	3.6% (active)	-85.7% (active)	-84.7% (active)	-63.4% (active)	-71% (active)	-31.2% (active)	-86.5% (active)	-60.4% (active)	4.67% (active)	-76.3% (active)	-64.9% (active)	-62.9% (active)	-24.1% (active)	-26.7% (active)
CC(C)N=C([Se])NC(=O)c1ccccc1	-33.5% (active)	-3.38% (active)	8.36% (active)	-77.7% (active)	-11.7% (active)	-74.6% (active)	14.3%	-23.9% (active)	-82.9% (active)	-65.2% (active)	1.65% (active)	-49.5% (active)	11.4%	-59.4% (active)	-21.8% (active)	-57.1% (active)	-35.3% (active)	-43.9% (active)	-40% (active)	-15.4% (active)
O=C(NC([Se])=NC1CCCCC1)c1ccc2c(c1)OCO2	85.6%	11.9%	23.3%	42.1%	28.1%	49%	122%	6.53% (active)	56.9%	60.2%	47.3%	10.6%	33.3%	27.6%	36.4%	79.3%	76.3%	51.6%	99.6%	65.7%
O=C(/C=C/c1ccccc1)c1nc2ccccc2n1Cc1ccc(F)cc1	-48.5% (active)	37%	-26% (active)	-33% (active)	-43.4% (active)	2.92% (active)	10.8%	-11% (active)	-89.1% (active)	-20.8% (active)	-70.1% (active)	3.39% (active)	-47.9% (active)	-73.6% (active)	-33.5% (active)	11%	-39% (active)	-26.4% (active)	18.9%	-25.3% (active)
CC(C)C[C@H](NC(=O)CNC(=O)C[C@H]1O[C@@H]2OC3(C)CC[C@H]4[C@H](C)CC[C@@H]([C@H]1C)[C@@]24OO3)B(O)O	-22.4% (active)	51.6%	-17% (active)	-73.8% (active)	17.8%	42.3%	17.4%	-63.6% (active)	-93.3% (active)	-43.8% (active)	22.7%	-15.7% (active)	27.4%	13.7%	4.1% (active)	-90.2% (active)	-86.6% (active)	-38.5% (active)	-57.3% (active)	0.92% (active)
CC[C@]12C=CCN3CC[C@@]4(c5ccc(OC)cc5N(C)[C@H]4[C@@](O)(C(=O)OC)[C@@H]1OC(=O)CCC[P+](c1ccc(F)cc1)(c1ccc(F)cc1)c1ccc(F)cc1)[C@@H]32	46.9%	65.2%	64%	-17.7% (active)	-19% (active)	47.7%	42.3%	85%	24.2%	21.5%	99.6%	39.9%	13.8%	18.5%	16.7%	-38.3% (active)	-59.5% (active)	-24.1% (active)	-46.9% (active)	-22.9% (active)
COc1ccc(/C=C/C(=O)c2nc3ccccc3n2Cc2ccc(Br)cc2)cc1	69.7%	73.9%	92.8%	76.4%	91.4%	61.9%	68%	81.9%	78.3%	72.5%	38.8%	66.1%	74.4%	50.2%	57.4%	83.3%	65%	85.9%	88.8%	41.2%
CC1=C(COCCOC(=O)c2ccc(S(=O)(=O)F)cc2)C2=C(C)C3(CC3)[C@@](C)(O)C(=O)C2=C1	-39.9% (active)	-25.8% (active)	-27.5% (active)	-72.2% (active)	-73% (active)	-3.95% (active)	12.9%	-11.8% (active)	-76.2% (active)	11.1%	-29.6% (active)	-15.9% (active)	-10.6% (active)	4.59% (active)	8.96% (active)	-92.1% (active)	-88.5% (active)	-63.6% (active)	-99.4% (active)	-22.9% (active)
CC12OOC(C)(OO1)C2CCC(=O)NCCCNc1ccnc2cc(Cl)ccc12 (centres undefined)	94%	97.1%	95.1%	-77.8% (active)	-62.6% (active)	-74.4% (active)	101%	102%	52.9%	86%	-45.1% (active)	103%	94.1%	101%	84.1%	86.4%	87.2%	72%	100%	
O=C(/C=C/c1ccc(Br)cc1)c1nc2ccccc2n1Cc1ccc(Br)cc1	-70.1% (active)	39%	-22.1% (active)	-39.8% (active)	-39.8% (active)	17.9%	29.9%	-34.9% (active)	-60.2% (active)	-26.7% (active)	-68.4% (active)	45%	-66.9% (active)	-86.3% (active)	18.7%	1.54% (active)	-66.5% (active)	-43.9% (active)	2.53% (active)	-13.2% (active)
